Reference: PubChem BioAssay (NCATS)
Inconclusive results are not listed. Unless noted, calls follow the shape of the dose curve; as a rule, active = well fitted curve in either direction with a large enough effect (not every such curve was filed as active); inconclusive = small, poorly fitted or top-dose-only effect, or another doubt; inactive = flat fitted curve, though single readings scatter.

Legend:
[1] = AP1 Signaling Pathway (AID 357); details: ME-180 AP-1-bla reporter, EGF-induced, beta-lactamase ratio, 5 h; at 17.2 µM (top of the series) unless noted;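 also: ME-180 reporter cells stimulated with EGF at its EC50 level; % is scaled to controls: 0 for no effect and ±100 for the full control effect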
Outline: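 Titration-series screen for positive or negative modulators of EC50 EGF-induced signaling in ME-180 cells carrying an AP-1-driven beta-lactamase reporter. After 5 hours at 37 degrees Celsius, CCF4 460nm/530nm emission ratio gave %Activity; AC50 values derived.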

[2] = NFAT Signaling Pathway (AID 444); details: Jurkat NFAT-bla M1, carbachol, beta-lactamase ratio, 5 h; at 17.2 µM (top of the series) unless noted;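 also: carbachol stimulus at about its EC50 of 1 µM final; % is scaled to controls: 0 for no effect and ±100 for the full control effect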
Outline: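 Read-out: CCF4 FRET ratio (460 nm/530 nm) after 1 h RT dye loading, used for %activity and AC50 from titration series. Cells: Jurkat NFAT-β-lactamase/M1 line, treated with compound plus 1 uM carbachol for 5 h, 37 °C.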

[3] = Stat Signaling Pathway (AID 446); details: ME-180 SIE beta-lactamase reporter, IL-6 stimulated, 5 h; at 17.2 µM (top of the series) unless noted;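 also: ME-180 cervical cancer cells given 40 pM IL-6 alongside compound; SIE-controlled beta-lactamase reporter measured as 460/530 nm FRET emission ratio; % is scaled to controls: 0 for no effect and ±100 for the full control effect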
Outline: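 ME-180 SIE-bla cells; overnight plating; cpd + IL-6 40 pM, 5 h, 37 C; LiveBLAzer 2.5 h RT; 460/530 nm emission ratio. Normalized to 300 pM IL-6 and 125 nM JAK inhibitor controls.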

[4] = target: Glucocorticoid receptor (Homo sapiens) (UniProt P04150); assay: GR-GFP Redistribution (AID 450;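 active = compounds whose dose series gives a full or clear partial fitted curve of increased nuclear translocation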; also: potency is read from the fitted curve at half-maximal effect); details: U2OS GR-GFP nuclear translocation, laser cytometry, 2 h; series mostly up to 20.6 µM
Glucocorticoid receptor (Homo sapiens), sequence (P04150 whole entry, looked up): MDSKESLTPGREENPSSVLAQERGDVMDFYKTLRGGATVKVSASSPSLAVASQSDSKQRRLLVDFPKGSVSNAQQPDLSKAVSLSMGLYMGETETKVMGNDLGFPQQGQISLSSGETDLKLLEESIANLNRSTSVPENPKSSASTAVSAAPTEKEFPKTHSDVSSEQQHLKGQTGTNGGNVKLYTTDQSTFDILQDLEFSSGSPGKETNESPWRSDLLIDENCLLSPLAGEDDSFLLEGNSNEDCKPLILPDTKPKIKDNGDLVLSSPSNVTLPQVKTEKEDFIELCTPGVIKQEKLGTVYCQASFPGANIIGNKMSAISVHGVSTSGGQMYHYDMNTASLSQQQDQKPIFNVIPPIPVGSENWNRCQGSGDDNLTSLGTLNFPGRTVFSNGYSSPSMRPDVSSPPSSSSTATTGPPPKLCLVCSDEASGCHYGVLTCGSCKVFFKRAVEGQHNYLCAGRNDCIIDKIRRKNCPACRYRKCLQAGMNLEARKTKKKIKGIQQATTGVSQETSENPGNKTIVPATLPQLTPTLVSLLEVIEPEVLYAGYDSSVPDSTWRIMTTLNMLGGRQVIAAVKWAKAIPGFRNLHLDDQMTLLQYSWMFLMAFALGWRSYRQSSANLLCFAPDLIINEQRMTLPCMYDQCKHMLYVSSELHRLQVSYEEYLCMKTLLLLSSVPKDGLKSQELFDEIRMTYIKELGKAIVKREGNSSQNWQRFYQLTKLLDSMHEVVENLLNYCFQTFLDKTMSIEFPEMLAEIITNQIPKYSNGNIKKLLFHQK

CCOC(=O)Cn1nc(C)c2ccccc2c1=O
inactive: activity change, negative = inhibition [1] 5.31% | activity change, negative = inhibition [2] 3.38% | activity, negative = inhibition [3] -2.19% | Potency [4] > 20.6 µM

CCc1[nH]c(=O)c(C#N)c2c1CCCC2
inactive: activity change, negative = inhibition [1] 3.3% | activity change, negative = inhibition [2] -7.46% | activity, negative = inhibition [3] 4.68% | Potency [4] > 20.6 µM

O=S(=O)(c1ccc2ccccc2c1)N(CC(O)CN1CCOCC1)c1ccccc1 (stereo not given)
inactive: activity change, negative = inhibition [1] -11.7% | activity change, negative = inhibition [2] 4.35% | activity, negative = inhibition [3] -7.59% | Potency [4] > 20.6 µM

COCCOC(=O)c1c(C)nc(SCC(=O)Nc2ccc(C)cc2)c(C#N)c1-c1ccco1
inactive: activity change, negative = inhibition [1] -27.8% | activity change, negative = inhibition [2] -11.8% | activity, negative = inhibition [3] -18.9% | Potency [4] > 20.6 µM

N#Cc1nc(COc2ccccc2)oc1N1CCCC1
inactive: activity change, negative = inhibition [1] -20.4% | activity change, negative = inhibition [2] 4.75% | activity, negative = inhibition [3] 0.032% | Potency [4] > 20.6 µM

CCOC(=O)CSC1=C(C#N)C(c2ccc(OC)cc2)C2=C(CC(C)(C)CC2=O)N1 (stereo not given)
inactive: activity change, negative = inhibition [1] -15.4% | activity change, negative = inhibition [2] 7.5% | activity, negative = inhibition [3] -4.41% | Potency [4] > 20.6 µM

CC(=O)NC1(C(F)(F)F)C(=O)Nc2c1c(=O)n(C)c(=O)n2C (stereo not given)
inactive: activity change, negative = inhibition [1] 21.1% | activity change, negative = inhibition [2] 7.97% | activity, negative = inhibition [3] 0.854% | Potency [4] > 20.6 µM

O=c1[nH]cnc2c1cnn2Cc1ccccc1
inactive: activity change, negative = inhibition [1] 2.81% | activity change, negative = inhibition [2] -7.78% | activity, negative = inhibition [3] 6.19% | Potency [4] > 20.6 µM

c1ccc(OCc2nn3c(-c4cccnc4)nnc3s2)cc1
inactive: activity change, negative = inhibition [1] -6.61% | activity change, negative = inhibition [2] 2.29% | activity, negative = inhibition [3] -4.47% | Potency [4] > 20.6 µM

CCCC1CC(=O)OC1(C)C(=O)CSc1n[nH]c(-c2ccccc2)n1 (stereo not given)
inactive: activity change, negative = inhibition [1] -6.44% | activity change, negative = inhibition [2] 8.59% | activity, negative = inhibition [3] -7.88% | Potency [4] > 20.6 µM

CCCCN(C(=O)CCC(=O)O)C1CC(=O)N(c2ccc(OCCC)cc2)C1=O (stereo not given)
inactive: activity change, negative = inhibition [1] 0.952% | activity change, negative = inhibition [2] -3.79% | activity, negative = inhibition [3] 5.12% | Potency [4] > 20.6 µM

O=c1c(C=NCCCn2ccnc2)c(-c2ccccc2)[nH]n1-c1nc2ccccc2s1
inactive: activity change, negative = inhibition [1] -0.182% | activity change, negative = inhibition [2] -18.1% | activity, negative = inhibition [3] -15.5% | Potency [4] > 20.6 µM

COn1c(SC2CCCCC2)nc2ccccc2c1=O
inactive: activity change, negative = inhibition [1] -10.8% | activity change, negative = inhibition [2] 7.75% | activity, negative = inhibition [3] -9.6% | Potency [4] > 20.6 µM

CCCOc1ccc(N2C(=O)CC(N(CCC)C(=O)CCC(=O)O)C2=O)cc1 (stereo not given)
inactive: activity change, negative = inhibition [1] 3.59% | activity change, negative = inhibition [2] 18.7% | activity, negative = inhibition [3] 6.31% | Potency [4] > 20.6 µM

CC(C)c1nc2n[nH]c(N)c2c2c1CCC2
inactive: activity change, negative = inhibition [1] 3.28% | activity change, negative = inhibition [2] 9.31% | activity, negative = inhibition [3] -1.39% | Potency [4] > 20.6 µM

Cc1oc2nc(SCCCC(=O)NCCCO)nc(N)c2c1C
inactive: activity change, negative = inhibition [1] -11.8% | activity change, negative = inhibition [2] 15.2% | activity, negative = inhibition [3] 4.84% | Potency [4] > 20.6 µM

CC(C)OC(=O)CCNc1n[nH]c(=O)[nH]c1=O
inactive: activity change, negative = inhibition [1] 5.78% | activity change, negative = inhibition [2] 0.573% | activity, negative = inhibition [3] 0.163% | Potency [4] > 20.6 µM

CC(O)CNc1nc2c(c(=O)n(C)c(=O)n2C)n1CCc1ccccc1 (stereo not given)
inactive: activity change, negative = inhibition [1] -2.48% | activity change, negative = inhibition [2] -12.9% | activity, negative = inhibition [3] -8.4% | Potency [4] > 20.6 µM

CCOC(=O)c1c(-c2cccs2)csc1NC(=O)CCCC(=O)O
inactive: activity change, negative = inhibition [1] -7.6% | activity change, negative = inhibition [2] -2.47% | activity, negative = inhibition [3] -0.962% | Potency [4] > 20.6 µM

O=C(C1=C(O)C(=O)N(CCCN2CCOCC2)C1c1ccccn1)c1cc2ccccc2o1 (stereo not given)
inactive: activity change, negative = inhibition [1] 0.283% | activity change, negative = inhibition [2] 1.99% | activity, negative = inhibition [3] -5.61% | Potency [4] > 20.6 µM

Cc1cccc(N)c1SC1CCCCC1O (stereo not given)
inactive: activity change, negative = inhibition [1] -3.66% | activity change, negative = inhibition [2] -1.33% | activity, negative = inhibition [3] 2.62% | Potency [4] > 20.6 µM

CCCn1nnc(NC(=O)c2cc(Br)cc(Br)c2OC)n1
inactive: activity change, negative = inhibition [1] -4.03% | activity change, negative = inhibition [2] -11.1% | activity, negative = inhibition [3] -4.41% | Potency [4] > 20.6 µM

c1ccc(-c2nn3c(C4CCCCC4)nnc3s2)cc1
inactive: activity change, negative = inhibition [1] -19.5% | activity change, negative = inhibition [2] -5.79% | activity, negative = inhibition [3] 18.2% | Potency [4] > 20.6 µM

CC(=O)[C@H]1CC[C@H]2[C@@H]3CCC4=CC(=O)CC[C@]4(C)[C@H]3[C@H](O)C[C@]12C
inactive: activity change, negative = inhibition [1] -0.48% | activity change, negative = inhibition [2] 2.54% | activity, negative = inhibition [3] 2.53% | Potency [4] > 20.6 µM

Cc1cc(C)n(-c2nnc(C)n2/N=C/c2ccco2)n1
inactive: activity change, negative = inhibition [1] 4.26% | activity change, negative = inhibition [2] -7.08% | activity, negative = inhibition [3] 2.31% | Potency [4] > 20.6 µM
